In PubChem BioAssay (EPA / NIEHS) one finds outcome and AC50 data, which are given here for eight molecules.

Assay [1] can be described thus: APR_HepG2_CellLoss_72hr: Apredica 72-hour HepG2 Assay for Cell Loss (AID 2282915). The note with it: high-content imaging. The procedure, abridged:
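Cell number comes from Hoechst 33342-labelled nuclei, imaged at 20x after 3.7% formaldehyde fixation. Dosing was 0.39–200 uM, ten concentrations in duplicate, 0.5% DMSO final, for 72 h. Bidirectional fit relative to DMSO baseline.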

Assay [2] is described as follows: APR_HepG2_P-H2AX_72hr: Apredica 72-hour HepG2 Assay for H2AX Phosphorylation (AID 2282916).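 Note: phospho-histone H2A.x immunostain intensity per cell marking DNA damage.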 The note with it: imaging, actives raise or lower the signal. The gist of the method:
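Phospho-H2A.x imaging endpoint in HepG2 after 72 hr compound exposure (0.39–200 uM, duplicate wells). Activity derived by bidirectional curve fitting with DMSO as baseline.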

Assay [3] in a line: APR_HepG2_MitoMembPot_72hr: Apredica 72-hour HepG2 Assay for Mitochondrial Membrane Potential (AID 2282917). The note with it: imaging, actives raise or lower the signal. The gist of the method: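 Membrane potential read by MitoTracker Red CMXRos (250 nM, 30 min, pre-fixation) fluorescence imaging of HepG2 after 72 hr exposure. Ten concentrations, 0.39–200 uM, duplicate wells, 0.5% DMSO; fitted in both directions against DMSO baseline.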

Assay [4] can be described thus: APR_HepG2_MitoticArrest_72hr: Apredica 72-hour HepG2 Assay for Mitotic Arrest (AID 2282918). The note with it: high-content imaging, actives raise or lower the signal. The gist of the method: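 Using high-content imaging of fixed HepG2 cells, phospho-histone H3 signal was measured following a 72 hr incubation with ten-point compound dilutions up to 200 uM. DMSO served as the negative control and baseline for bidirectional curve fitting.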

A short description of assay [5]: APR_HepG2_MicrotubuleCSK_72hr: Apredica 72-hour HepG2 Assay for Microtubule CSK Stabilty (AID 2282919). The note with it: HepG2 microtubule cytoskeleton, high-content imaging, actives raise or lower the signal. The procedure, abridged: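 High-content imaging of alpha-tubulin staining in fixed HepG2 cells after 72 hr treatment with ten concentrations from 0.39 to 200 uM (0.5% DMSO). Fitting was bidirectional against DMSO; taxol served as positive control.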

Assay [6] in a line: APR_HepG2_P-H2AX_24hr: Apredica 24-hour HepG2 Assay for H2AX Phosphorylation (AID 2282920). The note with it: high-content imaging, actives raise or lower the signal. The gist of the method: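 Human HepG2 liver cells, treated 24 hr with test chemicals (0.39–200 uM, final DMSO 0.5% v/v), are fixed and co-stained for phospho-H2A.x and c-Jun with Hoechst. Imaged intensity is fitted in both directions against DMSO controls.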

The nature of assay [7]: APR_HepG2_StressKinase_24hr: Apredica 24-hour HepG2 Assay for Stress Kinase (AID 2282922). The note with it: HepG2 stress kinase (phospho-c-Jun) imaging, actives raise or lower the signal. The procedure, abridged:
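High-content imaging of phospho-c-Jun immunofluorescence in fixed, permeabilized HepG2 cells after 24 h dosing. Ten concentrations, 0.39 to 200 uM, run in duplicate at 0.5% v/v DMSO; gain or loss of signal versus DMSO.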

A short description of assay [8]: APR_HepG2_p53Act_72hr: Apredica 72-hour HepG2 Assay for p53 Activation (AID 2282923).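 Note: average cellular p53 protein immunofluorescence intensity in HepG2 cells.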 The note with it: high-content imaging, actives raise or lower the signal. The procedure, abridged:
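Fixed-cell p53 staining (sheep primary, Cy5 secondary) measured by fluorescence imaging following 72 hr treatment at 0.39–200 uM in 0.5% DMSO; DMSO served as negative control and baseline.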

Assay [9] can be described thus: APR_HepG2_MitoMass_72hr: Apredica 72-hour HepG2 Assay for Mitochondrial Mass (AID 2282924).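 Note: MitoTracker Red CMXRos stain intensity per cell imaged as mitochondrial mass.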 The note with it: high-content imaging, actives raise or lower the signal. The gist of the method:
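Readout is imaged MitoTracker Red (250 nM, 30 min, pre-fixation) signal, fitted bidirectionally against DMSO baseline. Human HepG2 liver cells received compound 0.39–200 uM in duplicate for 72 hr, final DMSO 0.5%.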

Assay [10] can be described thus: APR_HepG2_NuclearSize_72hr: Apredica 72-hour HepG2 Assay for Nuclear Size (AID 2282925). The note with it: high-content imaging, actives raise or lower the signal. The gist of the method:
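Nuclear size was read by high-content imaging of Hoechst 33342 stain after formaldehyde fixation. Compounds ran 72 h on HepG2 at 0.39 to 200 uM, with final DMSO 0.5% v/v. Curves fitted both directions relative to DMSO control.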

The nature of assay [11]: ATG_CRE_CIS: Attagene CIS-FACTORIAL HepG2 Assay for human cAMP Responsive Element (CRE) binding protein 3 (AID 2282926). The note with it: HepG2 CRE cis-reporter, Attagene multiplexed mRNA; actives raise or lower the signal. The procedure, abridged: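 Liver-derived HepG2, transfected with a CRE-containing reporter panel, exposed 24 h; transcript levels sized and quantified by capillary electrophoresis of labelled amplicons; signal changes either way referenced to vehicle.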

Assay [12] addresses CCAAT/enhancer-binding protein beta (Homo sapiens) (UniProt P17676). Briefly: ATG_C_EBP_CIS: Attagene CIS-FACTORIAL HepG2 Assay for human CCAAT/Enhancer Binding Protein (C/EBP) beta (AID 2282927). The note with it: HepG2 Attagene cis-factorial transcription factor reporter; actives raise or lower the signal. The gist of the method: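 Endogenous C/EBPb-driven reporter transcripts measured in transfected human HepG2 cells at 24 h via RT-PCR and capillary electrophoresis of labelled fragments. Activity fitted in both directions relative to DMSO baseline.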

A short description of assay [13]: ATG_CMV_CIS: Attagene CIS-FACTORIAL HepG2 Assay for human CMV (Internal Marker) (AID 2282928).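 Note: endpoint acts as a background internal control marker rather than a target.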 The note with it: HepG2 CMV promoter reporter, transcription factor profiling; actives raise or lower the signal. The gist of the method: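 Readout: fluorescent reporter cDNA fragments separated by capillary electrophoresis after RT-PCR and HpaI cut. Cells: HepG2 carrying transfected cis-promoter reporter constructs, dosed 24 h. Endpoint serves as background internal-marker control, fit bidirectionally versus DMSO.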

Assay [14] concerns the target Aryl hydrocarbon receptor (Homo sapiens) (UniProt P35869). Briefly: ATG_Ahr_CIS: Attagene CIS-FACTORIAL HepG2 Assay for human Aryl Hydrocarbon Receptor (Ahr) (AID 2282930). The note with it: HepG2 AhR cis-factorial reporter transcription; actives raise or lower the signal. The gist of the method:
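Reporter mRNA levels, quantified by RT-PCR and fluorescent capillary electrophoresis, reflect endogenous AhR transcriptional activity in HepG2 cells carrying transfected cis-promoter reporter constructs. Readout at 24 h post-dose; gain or loss fitted against DMSO baseline.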

Assay [15] in a line: ATG_AP_2_CIS: Attagene CIS-FACTORIAL HepG2 Assay for human Activator Protein 2 (AP-2) (AID 2282932). The note with it: HepG2 AP-2 cis-reporter, Attagene transcription factor profiling; actives raise or lower the signal. The gist of the method:
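Transiently transfected HepG2 cells are exposed to chemical for 24 h. Reporter transcripts are then measured as fluorescence following RT-PCR and capillary separation, and gain- or loss-of-signal is fitted relative to DMSO.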

The nature of assay [16]: ATG_BRE_CIS: Attagene CIS-FACTORIAL HepG2 Assay for human Bone Morphogenetic Protein (BMP) Response Element (BRE) (AID 2282933). The note with it: HepG2 BMP response element reporter, Attagene transcription factor profiling; actives raise or lower the signal. The procedure, abridged: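 Gain- or loss-of-signal was derived by bidirectional fitting against DMSO controls. The signal came from reporter mRNA, measured by RT-PCR and capillary electrophoresis, in HepG2 cells transiently carrying multiple reporter units and dosed for 24 h.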

Assay [17] addresses Retinoic acid receptor alpha (Homo sapiens) (UniProt P10276). Briefly: ATG_DR5_RAR_CIS: Attagene CIS-FACTORIAL HepG2 Assay for human Retinoic Acid Receptor Alpha (RARE), DR5 submotif (AID 2282934).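 For AC50: reporter responds to endogenous RAR alpha beta and gamma in HepG2 not RARA alone.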 The note with it: HepG2 Attagene cis-factorial RARE DR5 reporter, mRNA; actives raise or lower the signal. The gist of the method:
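Reporter transcripts from a DR5-regulated unit, measured via RT-PCR plus capillary electrophoresis, reflect endogenous RAR activity in transiently transfected human HepG2 liver cells. Exposure lasted 24 h; gain or loss of signal scored against DMSO.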

Assay [18] in a line: ATG_AP_1_CIS: Attagene CIS-FACTORIAL HepG2 Assay for human Activator Protein 1 (AP-1) (AID 2282931). The note with it: HepG2 Attagene cis-factorial AP-1 reporter mRNA; actives raise or lower the signal. The gist of the method: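 After 24 h incubation with test chemical, RNA from transfected HepG2 cells was reverse-transcribed, amplified, fluorescently labelled and digested before capillary electrophoresis. Reporters were driven by cis-regulatory promoters; activity fitted bidirectionally versus DMSO.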

A short description of assay [19]: ATG_DR4_LXR_CIS: Attagene CIS-FACTORIAL HepG2 Assay for human Liver X Receptor (LXR), DR4 submotif (AID 2282929). The note with it: HepG2 Attagene DR4 cis-reporter, mRNA transcription; actives raise or lower the signal. The procedure, abridged:
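After transient transfection with multiplexed cis-promoter reporter units, HepG2 cells received test chemicals for 24 h. Reporter mRNA induction, detected by fluorescence after RT-PCR and capillary electrophoresis, was scored relative to DMSO.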

Calls of active or inactive are those of the source. Rule for the calls: active = hit-call score of the fitted dose curve at least 0.9, where 1 is the maximum; inactive = score below 0.9.

Retinoic acid receptor alpha (Homo sapiens), sequence (P10276 whole entry, looked up): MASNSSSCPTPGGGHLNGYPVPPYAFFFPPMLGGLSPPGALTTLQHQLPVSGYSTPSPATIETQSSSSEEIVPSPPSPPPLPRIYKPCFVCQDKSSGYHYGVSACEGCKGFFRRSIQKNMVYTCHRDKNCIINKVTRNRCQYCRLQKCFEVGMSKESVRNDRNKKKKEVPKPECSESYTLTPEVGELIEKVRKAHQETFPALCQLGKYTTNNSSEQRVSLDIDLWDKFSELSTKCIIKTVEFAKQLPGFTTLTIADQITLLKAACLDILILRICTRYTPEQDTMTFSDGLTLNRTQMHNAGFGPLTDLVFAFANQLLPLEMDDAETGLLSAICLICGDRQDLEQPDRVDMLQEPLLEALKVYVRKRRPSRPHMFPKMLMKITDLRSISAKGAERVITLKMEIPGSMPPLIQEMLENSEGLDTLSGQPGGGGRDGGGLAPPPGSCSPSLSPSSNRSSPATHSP
CCAAT/enhancer-binding protein beta (Homo sapiens), sequence (P17676 whole entry, looked up, the tested form may be a part): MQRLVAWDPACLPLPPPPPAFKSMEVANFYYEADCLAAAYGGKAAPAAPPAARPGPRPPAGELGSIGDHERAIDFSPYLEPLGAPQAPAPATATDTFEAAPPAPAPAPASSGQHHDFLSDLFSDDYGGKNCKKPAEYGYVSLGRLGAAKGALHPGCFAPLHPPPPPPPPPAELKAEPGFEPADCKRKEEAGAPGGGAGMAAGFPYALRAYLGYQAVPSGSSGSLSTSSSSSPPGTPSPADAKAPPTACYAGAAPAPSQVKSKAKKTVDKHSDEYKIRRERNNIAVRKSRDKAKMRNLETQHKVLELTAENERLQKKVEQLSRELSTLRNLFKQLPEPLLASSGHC
Aryl hydrocarbon receptor (Homo sapiens), sequence (P35869 whole entry, looked up): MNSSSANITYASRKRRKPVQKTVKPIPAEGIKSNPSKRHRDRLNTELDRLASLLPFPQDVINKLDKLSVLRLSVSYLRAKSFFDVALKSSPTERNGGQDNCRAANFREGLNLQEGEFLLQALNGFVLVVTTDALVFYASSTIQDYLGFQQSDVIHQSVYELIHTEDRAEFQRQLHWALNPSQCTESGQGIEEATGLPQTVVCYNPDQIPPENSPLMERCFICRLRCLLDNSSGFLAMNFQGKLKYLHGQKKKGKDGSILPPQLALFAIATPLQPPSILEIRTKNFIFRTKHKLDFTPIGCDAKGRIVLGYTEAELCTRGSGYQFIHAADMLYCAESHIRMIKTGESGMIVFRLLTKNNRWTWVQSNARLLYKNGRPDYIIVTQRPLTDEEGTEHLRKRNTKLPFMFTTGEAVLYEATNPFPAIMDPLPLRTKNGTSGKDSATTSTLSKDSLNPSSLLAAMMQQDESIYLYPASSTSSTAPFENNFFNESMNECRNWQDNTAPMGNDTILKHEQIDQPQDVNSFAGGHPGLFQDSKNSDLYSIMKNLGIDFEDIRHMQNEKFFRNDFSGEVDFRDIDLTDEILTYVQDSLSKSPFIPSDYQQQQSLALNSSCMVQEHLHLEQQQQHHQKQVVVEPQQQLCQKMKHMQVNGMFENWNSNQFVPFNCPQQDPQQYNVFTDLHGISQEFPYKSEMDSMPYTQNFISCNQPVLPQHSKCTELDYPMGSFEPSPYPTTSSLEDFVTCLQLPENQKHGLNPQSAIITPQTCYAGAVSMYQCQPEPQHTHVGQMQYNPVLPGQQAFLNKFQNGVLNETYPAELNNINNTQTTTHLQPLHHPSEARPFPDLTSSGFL

As for `Cc1c(COC(=O)[C@@H]2[C@H](/C=C(\Cl)C(F)(F)F)C2(C)C)cccc1-c1ccccc1`, the result in assay [1], in assay [2], in assay [3], in assay [4], in assay [5] and in assay [6] was inactive. The call in [7], in [8], in [9], in assay [10], in assay [11] and in [12] was inactive. Besides, the outcome in assay [14], in assay [15], in [16] and in assay [17] was inactive. Also, the AC50 (commonly the concentration at which the activity in the assay is half-maximal) in assay [13] was 11.3 µM (active).

Regarding `CCOc1cc(C(C)(C)C)ccc1C1COC(c2c(F)cccc2F)=N1` (centres undefined), the AC50 was 103 µM (active) in assay [1], 47.2 µM (active) in assay [5], 4.09 µM (active) in assay [11] and 4.26 µM (active) in [17]. Also, the call in [2], in assay [3], in assay [4], in assay [6], in assay [7] and in [9] was inactive. Also, the molecule was called inactive in assay [10], in assay [12], in assay [13], in [14], in assay [15] and in assay [16].

For the molecule `CCCN(CC)CC1COC2(CCC(C(C)(C)C)CC2)O1` (centres undefined), the AC50 in [1] is 69.3 µM (active); in assay [2], 80.6 µM (active); in assay [4] it was 70.2 µM (active); in assay [5], 62.5 µM (active); in assay [11] it was 13.6 µM (active); in [13] it was 17.8 µM (active). The AC50 in [14] was 26.1 µM (active); in assay [16] it was 22.2 µM (active); in [17], 2.75 µM (active). In addition, the outcome in [3], in assay [6], in assay [7], in [8], in assay [9] and in assay [10] was inactive. Also, the outcome in [12] and in [15] was inactive.

For `CCSC(=O)N1CCCCCC1`, the result in assay [1], in assay [2], in [3], in assay [4], in assay [5] and in [6] was inactive. In addition, the outcome in [7], in assay [8], in assay [9], in [10], in [11] and in assay [12] was inactive. Besides, the molecule was classed as inactive in assay [13], in assay [14], in assay [18], in [15], in assay [16] and in [17].

Turning to `OC(c1ccc(Cl)cc1)(c1ccc(Cl)cc1)C(Cl)(Cl)Cl`, the AC50 in assay [1] is 32.2 µM (active); in [5], 32.2 µM (active); in assay [6], 68.8 µM (active); in [7] it was 107 µM (active). Further, the outcome in assay [2], in [3], in assay [4], in assay [8], in assay [9] and in assay [10] was inactive. Further, the call in assay [11], in assay [12], in [13], in [19], in assay [15] and in assay [16] was inactive. In assay [17], the molecule was called inactive.

Consider `COC(=O)c1c(C(F)F)nc(C(F)(F)F)c(C2=NCCS2)c1CC(C)C`, for which the AC50 is 60.5 µM (active) in assay [1]; 72.7 µM (active) in [5]; 9.92 µM (active) in assay [11]; 0.682 µM (active) in assay [12]; 50 µM (active) in assay [14]; 50 µM (active) in assay [16]. In addition, the molecule was classed as inactive in assay [2], in assay [3], in [4], in assay [6], in assay [7] and in [8]. Further, the outcome in [9], in assay [10], in [13], in assay [18], in [15] and in assay [17] was inactive.

With `CC1(C)C(C=C(Cl)Cl)C1C(=O)OC(C#N)c1cccc(Oc2ccccc2)c1` (centres undefined), the result in [1], in assay [2], in assay [3], in assay [4], in assay [5] and in assay [6] was inactive. Moreover, the molecule was classed as inactive in [7], in [8], in [9], in assay [10], in assay [11] and in [12]. The molecule was classed as inactive in assay [13], in assay [14], in assay [18], in assay [15], in [16] and in [17].

On to `C=C(C)CN(CC)c1c([N+](=O)[O-])cc(C(F)(F)F)cc1[N+](=O)[O-]`, for which the concentration at half-maximal activity (AC50) in assay [1] is 105 µM (active); in assay [5], 135 µM (active); in [19], 50 µM (active); in assay [17], 18.4 µM (active). Moreover, the outcome in assay [2], in [3], in assay [4], in assay [6], in [7] and in assay [8] was inactive. In addition, the molecule was classed as inactive in assay [9], in assay [10], in [11], in assay [12], in [13] and in assay [14]. Moreover, the result in [15] and in assay [16] was inactive.
